Data published in PubChem BioAssay (NCATS).
Records with an inconclusive call do not appear. Calls of active or inactive are those of the source. Calls come from the whole dose curve; as a rule, active = well fitted curve in the direction sought with a large enough effect; inconclusive = small, poorly fitted or top-dose-only effect, or another doubt; inactive = no such curve, though single readings can be large; an effect the other way counts as inactive or inconclusive.

Assays:
[1] = qHTS of pediatric cancer cell lines to identify multiple opportunities for drug repurposing: Primary screen for Saos-2 cells (AID 1347097); note: potency is the fitted concentration of half-maximal effect; nearly all actives have a fitted effect of over 40% in size
How it was run: (§1)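 CRCs from 8- or 11-point titrations (lowest final 0.59 nM NPC, 0.78 nM MIPE). Cell viability: CellTiter-Glo after 48 h incubation, 15 min room-temperature development, luminescence imaging.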

[2] = qHTS of pediatric cancer cell lines to identify multiple opportunities for drug repurposing: Primary screen for SK-N-SH cells (AID 1347098); note: nearly all actives have a fitted effect of over 65% in size; note: potency is the fitted concentration of half-maximal effect
How it was run: (§2)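 Cells (500-1,000/well) rested 5 h, then received compounds for 48 h; metabolically active cells were measured by CellTiter-Glo luminescence. Final concentrations spanned up to 46 µM (MIPE, 11-point) or 0.59 nM-46 µM (NPC, 8-point) in primary screens, 11-point in follow-ups.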

[3] = qHTS of pediatric cancer cell lines to identify multiple opportunities for drug repurposing: Primary screen for OHS-50 cells (AID 1347103); note: nearly all actives have a fitted effect of over 40% in size; note: potency is the fitted concentration of half-maximal effect
How it was run: as §2

[4] = qHTS of pediatric cancer cell lines to identify multiple opportunities for drug repurposing: Primary screen for control Hh wild type fibroblast cells (AID 1347106);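 note: series mostly up to about 46 µM; a drop in luminescence marks cytotoxicity and a rise apparent proliferation; nearly all actives have a fitted effect of over 55% in size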
How it was run: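 Cells (500-1,000/well) in growth media were settled 5 h at 37 degrees C, then given compounds for 48 h. Viability was read as CellTiter-Glo luminescence. Primary runs used MIPE at 11 points (0.78 nM-46 µM) and NPC at 8 points (0.59 nM-46 µM); follow-ups used 11 points.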

[5] = qHTS of pediatric cancer cell lines to identify multiple opportunities for drug repurposing: Primary screen for Rh30 cells (AID 1347107); note: series mostly up to about 46 µM; nearly all actives have a fitted effect of over 75% in size
How it was run: (§3)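 Viability after 48 h compound treatment at 37C, 500-1,000 cells/well, read as ATP luminescence with CellTiter-Glo. Primary screens used 11-point (MIPE, 0.78 nM-46 µM) or 8-point (NPC, 0.59 nM-46 µM) final concentrations; follow-up screens used 11-point dilutions.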

[6] = qHTS of pediatric cancer cell lines to identify multiple opportunities for drug repurposing: Primary screen for NB-EBc1 cells (AID 1347095)
How it was run: as §1

[7] = qHTS of pediatric cancer cell lines to identify multiple opportunities for drug repurposing: Primary screen for U-2 OS cells (AID 1347096); note: nearly all actives have a fitted effect of over 50% in size; note: potency is the fitted concentration of half-maximal effect
How it was run: as §3

[8] = qHTS of pediatric cancer cell lines to identify multiple opportunities for drug repurposing: Primary screen for NB1643 cells (AID 1347099); note: nearly all actives have a fitted effect of over 50% in size; note: potency is the fitted concentration of half-maximal effect
How it was run: as §1

[9] = qHTS of pediatric cancer cell lines to identify multiple opportunities for drug repurposing: Primary screen for LAN-5 cells (AID 1347100); note: potency is the fitted concentration of half-maximal effect
How it was run: as §3

[10] = qHTS of pediatric cancer cell lines to identify multiple opportunities for drug repurposing: Primary screen for BT-12 cells (AID 1347101); note: nearly all actives have a fitted effect of over 25% in size; note: potency is the fitted concentration of half-maximal effect
How it was run: as §2

[11] = qHTS of pediatric cancer cell lines to identify multiple opportunities for drug repurposing: Primary screen for Rh18 cells (AID 1347102); note: nearly all actives have a fitted effect of over 65% in size; note: potency is the fitted concentration of half-maximal effect
How it was run: as §3

[12] = qHTS of pediatric cancer cell lines to identify multiple opportunities for drug repurposing: Primary screen for Rh41 cells (AID 1347108); note: nearly all actives have a fitted effect of over 70% in size; note: potency is the fitted concentration of half-maximal effect
How it was run: as §1

[13] = qHTS of pediatric cancer cell lines to identify multiple opportunities for drug repurposing: Primary screen for RD cells (AID 1347104); note: nearly all actives have a fitted effect of over 55% in size; note: potency is the fitted concentration of half-maximal effect
How it was run: as §1

[14] = qHTS of pediatric cancer cell lines to identify multiple opportunities for drug repurposing: Primary screen for MG 63 (6-TG R) cells (AID 1347105); note: nearly all actives have a fitted effect of over 50% in size; note: potency is the fitted concentration of half-maximal effect
How it was run: as §1

[15] = qHTS of pediatric cancer cell lines to identify multiple opportunities for drug repurposing: Confirmatory screen for SK-N-MC cells (AID 1347111); details: SK-N-MC cell viability;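 note: potency is the fitted concentration of half-maximal effect; cells exposed to compound for 48 h before the readout; nearly all actives have a fitted effect of over 70% in size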
How it was run: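 SK-N-MC cells at 500-1,000 cells/well in growth media were pre-incubated 5 h, then exposed to compounds at 11-point dilutions for 48 h at 37 degrees C, 5% CO2. Viability was read as CellTiter-Glo luminescence.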

[16] = qHTS of pediatric cancer cell lines to identify multiple opportunities for drug repurposing: Confirmatory screen for NB1643 cells (AID 1347109); note: nearly all actives have a fitted effect of over 45% in size
How it was run: as §3

[17] = qHTS of pediatric cancer cell lines to identify multiple opportunities for drug repurposing: Confirmatory screen for A673 cells (AID 1347110); note: potency is the fitted concentration of half-maximal effect; nearly all actives have a fitted effect of over 65% in size
How it was run: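 Viability was read as ATP luminescence (CellTiter-Glo) after 48 h of compound exposure at 37 C in A673 cells seeded at 500-1,000/well. Titrations reached 46 uM final, with 11 points in the confirmatory screen. Concentration-response curves were fitted directly.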

[18] = qHTS of pediatric cancer cell lines to identify multiple opportunities for drug repurposing: Confirmatory screen for BT-12 cells (AID 1347112); note: nearly all actives have a fitted effect of over 55% in size
How it was run: as §3

[19] = qHTS of pediatric cancer cell lines to identify multiple opportunities for drug repurposing: Confirmatory screen for LAN-5 cells (AID 1347113); note: nearly all actives have a fitted effect of over 65% in size
How it was run: as §3

[20] = qHTS of pediatric cancer cell lines to identify multiple opportunities for drug repurposing: Confirmatory screen for DAOY cells (AID 1347114); note: nearly all actives have a fitted effect of over 65% in size
How it was run: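 Viability measured as metabolically active cells via CellTiter-Glo luminescence following 48 hours of compound exposure, 11-point dilutions in confirmatory testing. 500-1,000 cells/well plated 5 hours before dosing; controls were DMSO and 2.3 µM bortezomib.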

Measured: Potency

COC(=O)C1=C(C)NC(C)=C(C(=O)OCCN(C)Cc2ccccc2)C1c1cccc([N+](=O)[O-])c1 (stereo not given)
inactive: [4] | [5]
active: [1] 29.9 µM | [2] 4.33 µM | [3] 17.4 µM

CC(C)(C)c1ccc(C(=O)CCCN2CCC(OC(c3ccccc3)c3ccccc3)CC2)cc1
inactive: [2] | [4]
active: [1] 26.6 µM

CCOC(=O)c1cnc2c(cnn2CC)c1NN=C(C)C
inactive: [6] | [7] | [8] | [9] | [10] | [11] | [3] | [4] | [5] | [12]

CC1=C(C)C(=O)C(CCCCC#CCCCC#CCO)=C(C)C1=O
active: [3] 21.9 µM
inactive: [6] | [7] | [2] | [11] | [13] | [14] | [4] | [12]

CN(C)CCCN1c2ccccc2Sc2ccccc21
active: [3] 17.4 µM
inactive: [7] | [8] | [9] | [12]

CC(C)COCC(CN(Cc1ccccc1)c1ccccc1)N1CCCC1 (stereo not given)
active: [1] 26.6 µM | [2] 27.3 µM | [8] 29.9 µM | [3] 19.5 µM | [13] 26.6 µM
inactive: [4]

CN(C)CCCN1c2ccccc2Sc2ccc(C(F)(F)F)cc21
inactive: [7] | [14] | [4] | [12]
active: [10] 4.9 µM | [3] 24.6 µM | [15] 26.1 µM

O=C1NCN(c2ccccc2)C12CCN(CCCC(c1ccc(F)cc1)c1ccc(F)cc1)CC2
active: [1] 13.3 µM | [2] 13.7 µM | [10] 13.8 µM | [13] 26.6 µM
inactive: [8] | [4]

Nc1ncn([C@@H]2O[C@H](CO)[C@@H](O)[C@H]2O)c(=O)n1
inactive: [14] | [5]
active: [8] 7.5 µM | [10] 8.71 µM | [3] 24.6 µM

CC(=O)Nc1nnc(S(N)(=O)=O)s1
inactive: [6] | [7] | [2] | [9] | [10] | [11] | [3] | [13] | [4] | [5] | [12]

C[C@]12CC[C@@H]3c4ccc(O)cc4C[C@@H](CCCCCCCCCS(=O)CCCC(F)(F)C(F)(F)F)[C@H]3[C@@H]1CC[C@@H]2O (stereo not given in full)
active: [17] 11.7 µM | [15] 2.61 µM
not listed: [1] | [2] | [3]
inactive: all other assays above

c1cc(CN2CCCCC2)cc(OCCCNc2nc3ccccc3s2)c1
active: [2] 24.4 µM | [3] 27.6 µM
inactive: [6] | [8] | [11] | [14]

COCCCC/C(=N\OCCN)c1ccc(C(F)(F)F)cc1
inactive: [6] | [7] | [8] | [9] | [11] | [4] | [5] | [12]

CN(C)CC/C=C1\c2ccccc2COc2ccccc21
inactive: [6] | [7] | [8] | [9] | [14] | [4] | [5]

COC(=O)C1=C(C)NC(C)=C(C(=O)OC(C)(C)CN(C)CCC(c2ccccc2)c2ccccc2)C1c1cccc([N+](=O)[O-])c1 (stereo not given)
active: [9] 18.8 µM | [3] 12.3 µM

C(=C\c1ccccc1)/CN1CCN(C(c2ccccc2)c2ccccc2)CC1
inactive: [7] | [2] | [9] | [11] | [5] | [12]

COCCOC(=O)C1=C(C)NC(C)=C(C(=O)OC(C)C)C1c1cccc([N+](=O)[O-])c1 (stereo not given)
inactive: [7] | [2] | [8] | [4]
active: [11] 18.8 µM | [3] 24.6 µM

CC(=O)[C@]1(O)Cc2c(O)c3c(c(O)c2[C@@H](O[C@H]2C[C@H](N)[C@H](O)[C@H](C)O2)C1)C(=O)c1ccccc1C3=O
active: [7] 6.68 µM | [1] 3.35 µM | [2] 0.433 µM | [8] 0.376 µM | [10] 0.55 µM | [11] 0.422 µM | [14] 2.11 µM | [12] 0.841 µM
inactive: [5]

Cc1ccc(Cl)c(Nc2ccccc2C(=O)O)c1Cl
inactive: [7] | [9] | [10] | [11] | [13] | [5] | [12]

O=C(CCCN1CCC(O)(c2cccc(C(F)(F)F)c2)CC1)c1ccc(F)cc1
inactive: [6] | [7] | [2] | [9] | [14] | [4] | [5] | [12]

C#CCN(C)CCCOc1ccc(Cl)cc1Cl
inactive: [6] | [7] | [2] | [9] | [11] | [14] | [4] | [5] | [12]

CCCCCCCC/C=C\CCCCCCCC(=O)NCc1ccc(O)c(OC)c1
inactive: [7] | [2] | [8] | [11] | [13] | [14]

COCC(=O)O[C@]1(CCN(C)CCCc2nc3ccccc3[nH]2)CCc2cc(F)ccc2[C@@H]1C(C)C
inactive: [8] | [4]
active: [1] 26.6 µM | [2] 19.4 µM | [3] 21.9 µM | [13] 26.6 µM | [14] 21.1 µM
